Compound activity: PubChem, Broad Institute
A selection follows.
aSyn UTR act = Activators via SNCA 5'UTR binding, MLPCN; activity score, % (tested at 7.5 µM), hits read low; alpha-synuclein 5'UTR reporter, activators screen; 300,000 tested, 7.1% active; in the data active = activity score below about -60%
Numbers without * were called inactive.

SMILES	aSyn UTR act
COc1cc2c(cc1NC(=O)CSc1ccccn1)oc1ccccc12	-281*
CCCOc1ccc(/C=N/NC(=O)CSc2ccccn2)cc1OC	-77*
CC(C)OC(=O)CSc1nc2cc3c(cc2cc1C#N)OCO3	-149*
CCCCCCSc1nsc(NC(C)=O)n1	-97*
Cc1nc2ccccc2n1CCCOc1ccccc1	-89*
Cc1cc(C)n2nc(C(=O)Nc3ccc4c(c3)OCO4)cc2n1	-84*
N/C(=N\OC(=O)Cc1ccc(-c2ccccc2)cc1)c1ccccn1	-66*
Cc1cc(-c2nnco2)c(C)n1-c1ccccc1	-101*
Cc1cc(C)n(-c2nc(SCCN(C)C)c3c4c(sc3n2)CCCC4)n1	-71*
[O-]/C(=C(\C(=S)Nc1ccc(SC(F)F)cc1)[n+]1cccc(CO)c1)c1ccc(Cl)s1	-71*
COCc1cc(C)nc(SCC(=O)Nc2ccc(C)c(C)c2)c1C#N	-136*
O=C(c1ccco1)N1CCN(c2ccc(Cl)c(Cl)c2)CC1	-121*
O=C(CCl)NCc1cc(-c2ccc(Cl)cc2)no1	-65*
Cc1cccc(SCC(=O)Nc2ccc3c(c2)OCCO3)c1	-117*
CSc1nc2ccc(NC(=O)c3cc4ccccc4o3)cc2s1	-126*
CC(C)(C)n1ncc2c(=O)n(CC(=O)NCc3ccc(F)cc3)cnc21	-90*
CCOC(=O)c1c(C)[nH]c2cc(Br)c(O)cc12	-92*
CSc1ccc(CNc2ccc(C)cc2)cc1	-149*
CS(=O)(=O)c1ccc2nc(NC(=O)c3cc4ccccc4o3)sc2c1	-167*
CC[C@@H](C(=O)[C@@H](C)[C@@H](O)[C@H](C)CCc1ccc(C)c(O)c1C(=O)O)[C@H]1O[C@](CC)([C@H]2CC[C@](O)(CC)[C@H](C)O2)C[C@@H]1C	100
S=C(c1ccc(-c2ccc(Br)cc2)o1)N1CCCCC1	-201*
CC1CCN(C(=O)c2cc3ccccc3o2)CC1	-131*
CC1(C)Nc2ccccc2C(=O)N1c1ccc(Br)cc1	-84*
O=C(O)c1cc(S(=O)(=O)Nc2ccc3c(c2)OCCO3)c(Cl)cc1Cl	-82*
CCOc1ccccc1C(=O)Nc1nnc(C(C)C)s1	-176*
SMILES	aSyn UTR act
CN(C)c1ccc(N=Nc2cccc3ccoc23)cc1	-136*
COc1ccc(-n2nc([N+](=O)[O-])c(=NCc3cccnc3)n2O)cc1	-121*
Cc1ccc(C(=O)OCc2nc3ccccc3s2)o1	-103*
COCC1CCN(C(=O)c2cc(COc3cc(C)c(Cl)c(C)c3)on2)C1 (stereo not drawn)	-91*
CC(CNC(=O)c1ccccc1Cl)c1ccccc1 (stereo not drawn)	-111*
COc1ccccc1CC(=O)NCc1csc(-c2cccs2)n1	-117*
O=C(COc1ccccc1Cl)N1CCc2ccccc2C1	-91*
CC1=Nc2ccccc2N=C(N)C1c1ccccc1 (stereo not drawn)	-124*
Cc1ccc(Sc2ncccc2COC(=O)NC(C)C)cc1	-89*
Cc1nnsc1C(=O)NNc1ccc(C(C)C)cc1	-99*
Cc1ccc(NC(=O)Nc2ccc([N+](=O)[O-])cc2)nc1	-113*
COc1cc(OC)cc(C(=O)NCCOc2ccccc2)c1	-121*
O=C(Nc1ccc(N2CCCCC2)cc1)c1ccc(F)cc1	-80*
Cc1nc(NC(=O)Nc2ccc(Cl)cc2)sc1C	-164*
CCC(C)NC(=O)c1cc(-c2ccc3c(c2)OCO3)on1 (stereo not drawn)	-141*
CC1Cc2cc(/C=C3/SC(=S)NC3=O)ccc2O1 (stereo not drawn)	-106*
Cc1cccc(-n2nnc(C(=O)N3CCc4ccccc4C3)c2N)c1	-71*
CNC(=O)COC(=O)c1ccc(-c2nc3ccccc3s2)s1	-161*
CC(C)COc1ncnc2c1sc1nc3c(cc12)COC(C)(C)C3	-117*
O=C(Nc1nc2ccccc2[nH]1)c1cccs1	-91*
CN(C)c1ccc(/C=C/c2cc[n+]([O-])cc2)cc1	-114*
c1ccc(-n2ncc3c(NCCN4CCCCC4)ncnc32)cc1	-133*
Clc1ccc(/C=C/c2nc3ccccc3[nH]2)cc1	61
Cc1cc2c([nH]c3ccccc32)c2c1OC(C)(C)C=C2	-204*
CC#CC#Cc1cccc(=O)o1	-116*
SMILES	aSyn UTR act
COc1cccc(CNc2nc3nc(C)c(Cl)c(C)n3n2)c1	-95*
Clc1ccccc1-c1ncc(-c2ccccc2)o1	-143*
CCCn1cnc2cc(NCc3cccs3)ccc21	-161*
Cc1ccc(-c2nnc(SCC#CCOC(=O)c3cccs3)o2)cc1	-71*
Cc1ccc(C(=O)Nc2ccc(N3CCCC3)cc2)cc1	-160*
O=C(O)CCc1ccc(S(=O)(=O)Nc2ccccc2C(=O)NCCc2ccccc2)cc1	-118*
CCc1cccc2c1NC(=O)C21N2CCCC2C(C(=O)c2ccc3ccccc3c2)C12C(=O)Nc1ccccc12 (stereo not drawn)	-97*
COC(=O)c1c(C)[nH]c(C(=O)/C=C/c2ccccc2Cl)c1C	-302*
Fc1ccc(-c2nnn(Cc3ccccc3Cl)n2)cc1	-69*
COc1ccc(CN2CCn3ncc(C(=O)Nc4ccccc4)c3C2=O)cc1	-86*
Cc1ccc(-n2nc3ccc(NC(=O)C(C)C)cc3n2)cc1	-137*
Cn1ncc(Oc2ccc([N+](=O)[O-])cc2)c(Cl)c1=O	-66*
COC(=O)c1sc2nc(-c3ccco3)ccc2c1N	-236*
COc1ccc(C(=O)Nc2sc3c(c2C(=O)O)CC(C)(C)OC3)cc1	63
Fc1ccc(Cc2nnc(-c3cccs3)o2)cc1	-114*
C=CCn1c(C)cc(C(=O)CSc2nc3ccccc3o2)c1C	-137*
C(/C=C/c1ccco1)=N/N1CCN(c2ccccc2)CC1	-189*
Nc1ccc2nn(-c3ccc(F)cc3)nc2c1	-108*
CCN1CCN(c2cc(C)c3cc(NC(=O)c4cccs4)ccc3n2)CC1	-109*
O=C1CCCC/C1=C/Nc1ccc(C(=O)O)cc1	-72*
COc1ccc(-c2cnnc(N/N=C/c3ccc(O)c(O)c3)n2)cc1	-90*
CCCn1nnc(NC(=O)c2cccc(OCC)c2)n1	-141*
CC(C)(C)c1ccc(/C=C/C(=O)Nc2ccncc2)cc1	-77*
C/C(Cl)=C/CSc1nn2c(=O)c3ccccc3nc2s1	-100*
Cc1ccc2nc(N(CCN3CCOCC3)C(=O)CCS(=O)(=O)c3ccccc3)sc2c1	-93*
SMILES	aSyn UTR act
C/C(=N\NC(=O)c1csc(C)c1C)c1ccc(C)s1	-93*
Cc1nc(SCC(=O)N2CCc3ccccc32)n[nH]1	-68*
Cn1cc(C(=O)C(=O)NC2CCCCC2)c2ccccc21	-68*
Cc1ccc(NC(=O)c2ccccc2)cc1	-164*
O=C(NCCc1cccs1)C1CC(c2ccccc2[N+](=O)[O-])=NO1 (stereo not drawn)	-93*
Cc1cccc2cc(C#N)c(SCC(=O)N3CC(=O)Nc4ccccc43)nc12	110
Fc1ccccc1Cn1nnc(-c2ccc3c(c2)OCO3)n1	-77*
N#CC1=C2Sc3ccccc3N2CCCC1=O	-171*
CC(=O)c1ccc(OCc2cc(=O)n3ccsc3n2)cc1	-95*
Cc1cccc2c1cnn2C(=O)Nc1cc(F)ccc1F	-178*
CCc1ccc(C(=O)/C=C/c2cnn(C)c2C)s1	-117*
O=C(CSc1nc2ccccc2o1)c1ccccc1	-95*
COc1ccccc1C(=O)CSc1ccccn1	-95*
O=C(Nc1ccc(N2CCCCC2)c(Cl)c1)c1cccnc1	-313*
CCOc1ccc(-c2noc(-c3cccnc3)n2)cc1OC	-95*
O=[N+]([O-])c1c(Nc2ccccc2O)cc(N2CCOCC2)c2nonc12	49
COc1ccc(OC)c(C2CC(=O)N3CN(c4ccc(C)c(Cl)c4)CSC3=C2C#N)c1 (stereo not drawn)	-90*
CC(C)(C)c1cc(C(=O)NCc2cc(F)cc3c2OCOC3)n(Cc2ccccc2)n1	-109*
S=C(c1ccc(-c2ccc(Br)cc2)o1)N1CCOCC1	-178*
